# Test results: the supplement of paper PMC4466140
# Assays:
# Assay in all cases: SPOT peptide array binding signal intensity (averaged, normalized) (arbitrary units (background-subtracted, floor 0; scale differs between SH3 domains)); higher = stronger binding of the SH3 domain to the peptide
# [1] = target: AgAbp1
# Outline: (§1)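 SH3 domains from four yeast species were expressed as GST fusions in E. coli BL21(DE3) and purified on glutathione Sepharose. Each was incubated at 10 μg/ml overnight at 4°C in TBS-based blocking buffer on cellulose membranes bearing synthetic 15-mer peptides, in which serines replaced cysteines. Bound protein was detected with anti-GST antibody, an HRP anti-mouse secondary and luminol, then imaged and quantified with Genespotter. The binding signal is the normalized, background-subtracted spot intensity averaged over replicates, in arbitrary units that are not the same from one domain to another.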
# [2] = target: AgBbc1
# Outline: as §1
# [3] = target: AgBem1-D1
# Outline: as §1
# [4] = target: AgBzz1-D1
# Outline: as §1
# [5] = target: AgBzz1-D2
# Outline: as §1
# [6] = target: AgCyk3
# Outline: as §1
# [7] = target: AgFus1
# Outline: as §1
# [8] = target: AgHof1
# Outline: as §1
# [9] = target: AgHse1
# Outline: as §1
# [10] = target: AgLsb1
# Outline: as §1
# [11] = target: AgLsb4
# Outline: as §1
# [12] = target: AgMyo5
# Outline: as §1
# [13] = target: AgNbp2
# Outline: as §1
# [14] = target: AgRvs167
# Outline: as §1
# [15] = target: AgSho1
# Outline: as §1
# [16] = target: AgSla1-D1-D2
# Outline: as §1
# [17] = target: AgSla1-D3
# Outline: as §1
# [18] = target: CaAbp1-D1
# Outline: as §1
# [19] = target: CaAbp1-D2
# Outline: as §1
# [20] = target: CaBbc1
# Outline: as §1
# [21] = target: CaBem1-D1
# Outline: as §1
# [22] = target: CaBzz1-D1
# Outline: as §1
# [23] = target: CaBzz1-D2
# Outline: as §1
# [24] = target: CaCyk3
# Outline: as §1
# [25] = target: CaFus1
# Outline: as §1
# [26] = target: CaHof1
# Outline: as §1
# [27] = target: CaHse1
# Outline: as §1
# [28] = target: CaLsb1
# Outline: as §1
# [29] = target: CaLsb4
# Outline: as §1
# [30] = target: CaMyo5
# Outline: as §1
# [31] = target: CaNbp2
# Outline: as §1
# [32] = target: CaRvs167
# Outline: as §1
# [33] = target: CaRvs167-3
# Outline: as §1
# [34] = target: CaSho1
# Outline: as §1
# [35] = target: CaSla1-D1-D2
# Outline: as §1
# [36] = target: CaSla1-D3
# Outline: as §1
# [37] = target: ScAbp1
# Outline: as §1
# [38] = target: ScBbc1
# Outline: as §1
# [39] = target: ScBem1-D1
# Outline: as §1
# [40] = target: ScBzz1-D1
# Outline: as §1
# [41] = target: ScBzz1-D2
# Outline: as §1
# [42] = target: ScCyk3
# Outline: as §1
# [43] = target: ScFus1
# Outline: as §1
# [44] = target: ScHof1
# Outline: as §1
# [45] = target: ScHse1
# Outline: as §1
# [46] = target: ScLsb1
# Outline: as §1
# [47] = target: ScLsb2
# Outline: as §1
# [48] = target: ScLsb3
# Outline: as §1
# [49] = target: ScLsb4
# Outline: as §1
# [50] = target: ScMyo3
# Outline: as §1
# [51] = target: ScMyo5
# Outline: as §1
# [52] = target: ScNbp2
# Outline: as §1
# [53] = target: ScPex13
# Outline: as §1
# [54] = target: ScRvs167
# Outline: as §1
# [55] = target: ScSho1
# Outline: as §1
# [56] = target: ScSla1-D1-D2
# Outline: as §1
# [57] = target: ScSla1-D3
# Outline: as §1
# [58] = target: SpAbp1-D1
# Outline: as §1
# [59] = target: SpBbc1
# Outline: as §1
# [60] = target: SpBzz1-D1
# Outline: as §1
# [61] = target: SpBzz1-D2
# Outline: as §1
# [62] = target: SpCyk3
# Outline: as §1
# [63] = target: SpHof1
# Outline: as §1
# [64] = target: SpHof1-2
# Outline: as §1
# [65] = target: SpHof1-3
# Outline: as §1
# [66] = target: SpHse1
# Outline: as §1
# [67] = target: SpLsb1
# Outline: as §1
# [68] = target: SpLsb4
# Outline: as §1
# [69] = target: SpMyo1
# Outline: as §1
# [70] = target: SpNbp2
# Outline: as §1
# [71] = target: SpPex13
# Outline: as §1
# [72] = target: SpRvs167
# Outline: as §1
# [73] = target: SpSla1-D1-D2
# Outline: as §1
# [74] = target: SpSla1-D3
# Outline: as §1
binder,measurement,setting,value
VLRFLGFPLPIFEKG,SPOT peptide array binding signal intensity,[1],2
same,SPOT peptide array binding signal intensity,[2],≤ 0
same,SPOT peptide array binding signal intensity,[3],24.5
same,SPOT peptide array binding signal intensity,[4],15
same,SPOT peptide array binding signal intensity,[5],≤ 0
same,SPOT peptide array binding signal intensity,[6],≤ 0
same,SPOT peptide array binding signal intensity,[7],393
same,SPOT peptide array binding signal intensity,[8],9
same,SPOT peptide array binding signal intensity,[9],845
same,SPOT peptide array binding signal intensity,[10],7.75
same,SPOT peptide array binding signal intensity,[11],36
same,SPOT peptide array binding signal intensity,[12],0.5
same,SPOT peptide array binding signal intensity,[13],≤ 0
same,SPOT peptide array binding signal intensity,[14],1.67
same,SPOT peptide array binding signal intensity,[15],31
same,SPOT peptide array binding signal intensity,[16],3
same,SPOT peptide array binding signal intensity,[17],2
same,SPOT peptide array binding signal intensity,[18],4
same,SPOT peptide array binding signal intensity,[19],3.5
same,SPOT peptide array binding signal intensity,[20],≤ 0
same,SPOT peptide array binding signal intensity,[21],≤ 0
same,SPOT peptide array binding signal intensity,[22],≤ 0
same,SPOT peptide array binding signal intensity,[23],0.25
same,SPOT peptide array binding signal intensity,[24],≤ 0
same,SPOT peptide array binding signal intensity,[25],3750
same,SPOT peptide array binding signal intensity,[26],≤ 0
same,SPOT peptide array binding signal intensity,[27],35.8
same,SPOT peptide array binding signal intensity,[28],1
same,SPOT peptide array binding signal intensity,[29],≤ 0
same,SPOT peptide array binding signal intensity,[30],≤ 0
same,SPOT peptide array binding signal intensity,[31],129
same,SPOT peptide array binding signal intensity,[32],8.5
same,SPOT peptide array binding signal intensity,[33],22.2
same,SPOT peptide array binding signal intensity,[34],496
same,SPOT peptide array binding signal intensity,[35],4
same,SPOT peptide array binding signal intensity,[36],4
same,SPOT peptide array binding signal intensity,[37],1.5
same,SPOT peptide array binding signal intensity,[38],1.5
same,SPOT peptide array binding signal intensity,[39],11.5
same,SPOT peptide array binding signal intensity,[40],24
same,SPOT peptide array binding signal intensity,[41],14
same,SPOT peptide array binding signal intensity,[42],80.5
same,SPOT peptide array binding signal intensity,[43],404
same,SPOT peptide array binding signal intensity,[44],≤ 0
same,SPOT peptide array binding signal intensity,[45],2000
same,SPOT peptide array binding signal intensity,[46],≤ 0
same,SPOT peptide array binding signal intensity,[47],≤ 0
same,SPOT peptide array binding signal intensity,[48],≤ 0
same,SPOT peptide array binding signal intensity,[49],≤ 0
same,SPOT peptide array binding signal intensity,[50],0.5
same,SPOT peptide array binding signal intensity,[51],≤ 0
same,SPOT peptide array binding signal intensity,[52],19
same,SPOT peptide array binding signal intensity,[53],≤ 0
same,SPOT peptide array binding signal intensity,[54],≤ 0
same,SPOT peptide array binding signal intensity,[55],662
same,SPOT peptide array binding signal intensity,[56],3
same,SPOT peptide array binding signal intensity,[57],≤ 0
same,SPOT peptide array binding signal intensity,[58],1
same,SPOT peptide array binding signal intensity,[59],≤ 0
same,SPOT peptide array binding signal intensity,[60],3.5
SKSRLLIELPEGFFT,SPOT peptide array binding signal intensity,[1],2
same,SPOT peptide array binding signal intensity,[2],0.5
same,SPOT peptide array binding signal intensity,[3],≤ 0
same,SPOT peptide array binding signal intensity,[4],59
same,SPOT peptide array binding signal intensity,[5],78
same,SPOT peptide array binding signal intensity,[6],1
same,SPOT peptide array binding signal intensity,[7],322
same,SPOT peptide array binding signal intensity,[8],18.5
same,SPOT peptide array binding signal intensity,[9],16
same,SPOT peptide array binding signal intensity,[10],≤ 0
same,SPOT peptide array binding signal intensity,[11],46
same,SPOT peptide array binding signal intensity,[12],≤ 0
same,SPOT peptide array binding signal intensity,[13],≤ 0
same,SPOT peptide array binding signal intensity,[14],0.5
same,SPOT peptide array binding signal intensity,[15],≤ 0
same,SPOT peptide array binding signal intensity,[16],67
same,SPOT peptide array binding signal intensity,[17],0.25
same,SPOT peptide array binding signal intensity,[18],≤ 0
same,SPOT peptide array binding signal intensity,[19],≤ 0
same,SPOT peptide array binding signal intensity,[20],19.5
same,SPOT peptide array binding signal intensity,[21],8.5
same,SPOT peptide array binding signal intensity,[22],82.5
same,SPOT peptide array binding signal intensity,[23],18.8
same,SPOT peptide array binding signal intensity,[24],≤ 0
same,SPOT peptide array binding signal intensity,[25],1020
same,SPOT peptide array binding signal intensity,[26],≤ 0
same,SPOT peptide array binding signal intensity,[27],5.25
same,SPOT peptide array binding signal intensity,[28],≤ 0
same,SPOT peptide array binding signal intensity,[29],≤ 0
same,SPOT peptide array binding signal intensity,[30],117
same,SPOT peptide array binding signal intensity,[31],34.5
same,SPOT peptide array binding signal intensity,[32],1.83
same,SPOT peptide array binding signal intensity,[33],51.8
same,SPOT peptide array binding signal intensity,[34],56.5
same,SPOT peptide array binding signal intensity,[35],≤ 0
same,SPOT peptide array binding signal intensity,[36],22
same,SPOT peptide array binding signal intensity,[37],≤ 0
same,SPOT peptide array binding signal intensity,[38],1
same,SPOT peptide array binding signal intensity,[39],11.5
same,SPOT peptide array binding signal intensity,[40],75.5
same,SPOT peptide array binding signal intensity,[41],125
same,SPOT peptide array binding signal intensity,[42],7
same,SPOT peptide array binding signal intensity,[43],317
same,SPOT peptide array binding signal intensity,[44],1.5
same,SPOT peptide array binding signal intensity,[45],89
same,SPOT peptide array binding signal intensity,[46],≤ 0
same,SPOT peptide array binding signal intensity,[47],≤ 0
same,SPOT peptide array binding signal intensity,[48],≤ 0
same,SPOT peptide array binding signal intensity,[49],≤ 0
same,SPOT peptide array binding signal intensity,[50],1
same,SPOT peptide array binding signal intensity,[51],0.5
same,SPOT peptide array binding signal intensity,[52],≤ 0
same,SPOT peptide array binding signal intensity,[53],≤ 0
same,SPOT peptide array binding signal intensity,[54],0.667
same,SPOT peptide array binding signal intensity,[55],145
same,SPOT peptide array binding signal intensity,[56],≤ 0
same,SPOT peptide array binding signal intensity,[57],15
same,SPOT peptide array binding signal intensity,[58],≤ 0
same,SPOT peptide array binding signal intensity,[59],≤ 0
same,SPOT peptide array binding signal intensity,[60],68.5
same,SPOT peptide array binding signal intensity,[61],0.25
same,SPOT peptide array binding signal intensity,[62],1
same,SPOT peptide array binding signal intensity,[63],204
same,SPOT peptide array binding signal intensity,[64],13.5
same,SPOT peptide array binding signal intensity,[65],7.5
same,SPOT peptide array binding signal intensity,[66],45.5
same,SPOT peptide array binding signal intensity,[67],≤ 0
same,SPOT peptide array binding signal intensity,[68],≤ 0
same,SPOT peptide array binding signal intensity,[69],0.5
same,SPOT peptide array binding signal intensity,[70],≤ 0
same,SPOT peptide array binding signal intensity,[71],≤ 0
same,SPOT peptide array binding signal intensity,[72],2
same,SPOT peptide array binding signal intensity,[73],≤ 0
same,SPOT peptide array binding signal intensity,[74],≤ 0
